Test results: PubChem BioAssay AID624330 (Southern Research Specialized Biocontainment Screening …, 2012)
Out of some 340,000 compounds screened, about 2,100 (0.62%) were called active.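 How the source made its calls: active means first-screen hits whose inhibition reached a set limit at any dose in the follow-up dose series; inconclusive means inhibition above the set first-screen limit but never retested; inactive means the rest.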 Only a sample is shown. Entries with a potency or affinity are not part of this list.

The compounds below were run against Rac GTPase-activating protein 1 (Homo sapiens) (UniProt Q9H0H5) (assay: MgcRacGAP GTPase-activating activity inhibitors, confirmation, biochemical, ADP Hunter fluorescence, primary and confirmatory (AID 624330;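 further: fluorescence reports GDP produced by GAP-driven GTP hydrolysis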)). Settings: MgcRacGAP-stimulated Rac1 GTP hydrolysis, at 30 µM, active compounds read high, GST-tagged Rac1 F28L mutant substrate.
Sequence of Rac GTPase-activating protein 1 (Homo sapiens) (Q9H0H5 whole entry, looked up): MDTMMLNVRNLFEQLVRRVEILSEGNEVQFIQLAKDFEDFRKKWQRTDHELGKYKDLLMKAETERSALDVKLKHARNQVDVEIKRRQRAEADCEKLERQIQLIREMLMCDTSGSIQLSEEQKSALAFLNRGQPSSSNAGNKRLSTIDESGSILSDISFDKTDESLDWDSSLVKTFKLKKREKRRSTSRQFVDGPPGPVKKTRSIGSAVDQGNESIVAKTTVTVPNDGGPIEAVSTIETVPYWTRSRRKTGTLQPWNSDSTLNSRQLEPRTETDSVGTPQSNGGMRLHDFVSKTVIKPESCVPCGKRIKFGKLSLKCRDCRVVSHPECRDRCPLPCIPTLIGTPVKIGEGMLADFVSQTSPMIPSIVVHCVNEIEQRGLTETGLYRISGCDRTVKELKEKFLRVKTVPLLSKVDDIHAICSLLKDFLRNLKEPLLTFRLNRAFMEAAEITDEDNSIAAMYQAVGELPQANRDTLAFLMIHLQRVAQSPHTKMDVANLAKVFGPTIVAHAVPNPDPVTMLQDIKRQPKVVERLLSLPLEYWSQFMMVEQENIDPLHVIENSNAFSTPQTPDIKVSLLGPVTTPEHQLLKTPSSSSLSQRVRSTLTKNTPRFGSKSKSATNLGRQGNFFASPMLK

inhibition, inactive:
Cc1ccc(C(=O)N2CCN(c3ccc(N4CCOCC4)nn3)CC2)cc1C 5.24%
CCOC(=O)Nc1sc(C)c(C)c1C(=O)OCC -8.16%
CCOC(=O)c1c(NC(N)=O)sc(C)c1C 1.42%
O=c1[nH]c2ccccc2n2c(-c3ccncc3)nnc12 6.75%
O=c1[nH]c2ccccc2n2c(C(F)(F)F)nnc12 5.97%
O=C(Nc1ccc(Cl)cc1)c1ccc2nsnc2c1 -0.42%
COC(=O)c1ccc(NC(=O)c2ccc3nc(C)sc3c2)cc1 -0.39%
CC(=O)c1ccc(NC(=O)c2ccc3nc(C)sc3c2)cc1 5.73%
COC(=O)c1ccc(NC(=O)c2ccc3nsnc3c2)cc1 2.71%
O=C(/C=C/c1ccc(Cl)c(Cl)c1)NCCCn1ccnc1 7.08%
CN1c2ccc(Cl)cc2C(=O)NC1c1ccc([N+](=O)[O-])s1 (stereo not drawn) 11.4%
Cc1cccn2c(=O)c(C=NCc3ccccc3)c(NCCO)nc12 7.69%
C#CCOCCOCCOCCNc1nc(N2CCN(C(=O)[C@H]([C@@H](C)CC)n3cc([C@@H](N)CC(C)C)nn3)CC2)nc(N2CCN(C(=O)[C@H](CCCCN)n3cc([C@@H](N)C(C)CC)nn3)CC2)n1 (stereo partly drawn) 19.8%
C#CCOCCOCCOCCNc1nc(N2CCOCC2)nc(N2CCN(C(=O)[C@H](Cc3cc4ccccc4[nH]3)n3cc([C@@H](N)C(C)CC)nn3)CC2)n1 (stereo partly drawn) 13.4%
C#CCOCCOCCOCCNc1nc(N2CCOCC2)nc(N2CCN(C(=O)[C@H](CCCCN)n3cc([C@@H](N)CC(C)C)nn3)CC2)n1 11.6%
C#CCOCCOCCOCCNc1nc(N2CCN(C(=O)[C@H](CCCCN)n3cc(C(N)CC(C)C)nn3)CC2)nc(N2CCN(C(=O)[C@H](CCC(=O)O)n3cc(C(N)[C@H](C)CC)nn3)CC2)n1 (stereo partly drawn) 13.4%
C#CCOCCOCCOCCNc1nc(N2CCN(C(=O)[C@H](CCCCN)n3cc([C@@H](N)CO)nn3)CC2)nc(N2CCN(C(=O)[C@H](CCCCN)n3cc([C@@H](N)CC(C)C)nn3)CC2)n1 19.8%
C#CCOCCOCCOCCNc1nc(N2CCN(C(=O)C(Cc3cc4ccccc4[nH]3)n3cc(C(N)C(C)CC)nn3)CC2)nc(N2CCN(C(=O)C(Cc3cc4ccccc4[nH]3)n3cc(C(N)C(C)CC)nn3)CC2)n1 (stereo not drawn) 4.22%
CC(OC(=O)c1cc(=O)[nH]c2ccccc12)C(=O)N1C(C)CCCC1C (stereo not drawn) 3.29%
COc1ccccc1Nc1nnc(SCc2cc(=O)n3cc(C)ccc3n2)s1 10.9%
Cc1cc(C)n2nc(SCc3nc4ccccc4[nH]3)nc2n1 3.82%
C/C=C\C=C/C(=O)Nc1cccc(C2=NOC3(C2)C[C@@H](C(N)=O)N(C(=O)COc2ccc(Cl)cc2)C3)c1 (stereo partly drawn) 7.01%
O=C(c1sc2ccccc2c1Cl)N1CCN(c2ncccn2)CC1 5.52%
Cc1nc(Nc2nc(CSc3ccc(Cl)cc3)cc(=O)[nH]2)nc2ccccc12 4.96%
O=C(COC(=O)C1CC(=O)N(c2ccccc2)C1)c1ccccc1 (stereo not drawn) 4.11%
O=C(CCCN1C(=O)/C(=C/c2ccccc2Cl)SC1=S)NCCCN1CCOCC1 12.8%
O=C1C(=Cc2ccccc2O)SC(=S)N1CCCN1CCOCC1 14.5%
CCN(CC)C(=S)Nc1ccc2nc3n(c(=O)c2c1)CCCCC3 3.47%
O=C(O)c1ccccc1C(=O)Nc1ccccn1 3.57%
O=C(Nc1ccccn1)c1cc2ccccc2cc1O 6.04%
OCCSc1c(F)c(SCCO)c(SCCO)c(F)c1SCCO -1.8%
Cn1c(=O)[nH]c(=O)c2c1nc(NCCc1ccccc1)n2CC(O)COc1ccccc1 (stereo not drawn) 4.54%
CCOC(=O)C1(CCOC)CCN(C/C=C/c2ccccc2OC)CC1 5.1%
O=C(CNC(=O)c1ccncc1)N/N=C/c1cc(Br)ccc1O 3.51%
COc1ccc(Br)cc1/C=N/NC(=O)CNC(=O)c1cccnc1 -12.5%
O=C(CNC(=O)c1ccco1)N/N=C/c1ccccc1[N+](=O)[O-] 16.6%
COc1cccc(/C=N/NC(=O)CNC(=O)c2cccs2)c1O 9.63%
O=C(CNC(=O)c1ccco1)N/N=C/c1cc(Br)ccc1O 5.36%
COc1cccc(/C=N/NC(=O)CNC(=O)c2cccnc2)c1O 5.08%
O=C(N/N=C/c1ccc(O)cc1O)c1ccncc1 31.7%
O=C(CNC(=O)c1cccs1)N/N=C/c1ccccc1[N+](=O)[O-] 3.27%
O=C1OC(COc2ccc(Br)cc2)CN1c1ccccc1 (stereo not drawn) 0.77%
Cc1ccc(OCc2nnc(SC(C)C(=O)O)n2Cc2ccccc2)cc1 (stereo not drawn) -1.5%
O=C(COC(=O)[C@@H]1CC(O)CN1S(=O)(=O)c1ccc2c(c1)OCCO2)Nc1ccccc1F (stereo partly drawn) 1.86%
O=C(c1ccc(Cl)nc1)N1CCN(C/C=C/c2ccccc2)CC1 10.5%
O=C(CN1C(=O)NC2(CCc3ccccc32)C1=O)c1c[nH]c2ccccc12 (stereo not drawn) -3.1%
CN1CCN(C(c2cccc(Cl)c2)c2ccccc2Cl)CC1 (stereo not drawn) 7.6%
CC1(C)C(=O)N(c2ccccc2)C1c1ccccc1O (stereo not drawn) 3.93%
O=C(CCCCCNC(=O)c1ccccc1)N/N=C/c1ccccc1O 3.53%
O=C(CCCCCNC(=O)c1ccccc1)N/N=C/c1ccc(F)cc1 6.47%
Oc1ccc(C=NNC(=S)Nc2cccnc2)nc1 7.4%
Oc1ccc(/C=N/NC(=S)Nc2cccnc2)c(O)c1O -102%
O=C(COc1ccccc1)NCC(=O)N/N=C/c1ccccc1 5.67%
Cc1cccc(OCC(=O)NCC(=O)N/N=C/c2ccc(O)cc2O)c1 18.5%
FC(F)(F)c1cnc(COc2ccc(Cl)cc2Cl)c(Cl)c1 7.97%
COc1ccccc1-c1cc(C(=O)NCc2ccco2)no1 11.6%
CCN(C[C@H]1N[C@@](C)(C(=O)OC)[C@H]2C(=O)N(C)C(=O)[C@@H]12)C(=O)Nc1ccc(C(F)(F)F)cc1 4.98%
COCCn1c(SC(C(=O)Nc2cc(C)ccc2OC)c2ccccc2)nnc1-c1ccc(Cl)cc1 (stereo not drawn) 8.02%
CC(C)COP(=O)(OCC(C)C)C(O)c1ccc2c(c1)OCO2 (stereo not drawn) 2.18%
N#Cc1c(-c2ccccc2)ccn(Cc2ccc(Cl)cc2)c1=O 11.4%
COc1cc(CNC2CCCCC2OC)cc(OC)c1OC (stereo not drawn) 21.8%
COc1cc(CNC2CCCC2)cc(OC)c1 16.2%
Cc1ccc(C)c(N2CCN(C(=O)Cc3ccc(NC4=NC5CS(=O)(=O)CC5S4)cc3)CC2)c1 (stereo not drawn) 15.3%
O=C(CNc1ccccc1)N/N=C/c1ccc2c(c1)OCO2 1.14%
O=C(CNc1ccc2c(c1)OCO2)N/N=C\c1cn(Cc2ccccc2)c2ccccc12 9.72%
CCOC(=O)Cc1csc(SC(C)C(=O)NC2CCCCC2C)n1 (stereo not drawn) 10.4%
CC(=O)c1ccc(N2CCN(C(=O)c3noc4c3CSc3ccccc3-4)CC2)cc1 10.2%
O=S(=O)(NCC(c1cccnc1)N1CCN(c2ccccc2)CC1)c1cccs1 (stereo not drawn) 2.98%
CCS(=O)(=O)NC(C)C(c1cccs1)N1CCN(c2ccc(F)cc2)CC1 (stereo not drawn) 8.25%
O=S(=O)(NCC(c1cccnc1)N1CCN(c2ccc(F)cc2)CC1)c1cccs1 (stereo not drawn) 5.99%
Fc1ccc(N2CCN(C(c3cccs3)c3nnnn3CCc3ccccc3)CC2)cc1 (stereo not drawn) -2.42%
COc1ccc(N2CCN(C(c3cccs3)C(C)NS(C)(=O)=O)CC2)cc1 (stereo not drawn) 27.8%
COc1ccc(N2CCN(C(c3ccccc3)c3nnnn3Cc3ccc(F)cc3)CC2)cc1 (stereo not drawn) 19%
c1ccc(CCn2nnnc2C(c2cccs2)N2CCOCC2)cc1 (stereo not drawn) 6.38%
c1ccc(Cn2nnnc2C(c2cccnc2)N2CCN(c3ccccc3)CC2)cc1 (stereo not drawn) 2.89%
CC1CCCC(NC(=O)CN2C(=O)NC(C)(c3ccccc3)C2=O)C1C (stereo not drawn) 2.02%
O=C(N/N=C/c1ccoc1)c1ccc([N+](=O)[O-])cc1 3.91%
COc1cccc2cc(C(=O)N3CC(C)OC(C)C3)c(=O)oc12 (stereo not drawn) 5.05%
COC(=O)c1ccc(COC(=O)c2ccccc2OC)cc1 -1.87%
COc1ccc(C(=O)NNC(=O)c2ccccc2[N+](=O)[O-])cc1Br 2.78%
COc1ccc([C@H]2CC(=O)C=C(c3cccc(F)c3OC)C2)cc1 9.17%
Cc1ccc(C(=O)N2CCN(Cc3ccc4c(c3)OCO4)CC2)o1 3.03%
O=C(c1cccc(F)c1)N1CCN(c2ccc([N+](=O)[O-])c(N3CCOCC3)c2)CC1 9.81%
CN1C(=O)CSC1=S 6.82%
O=c1[nH]nc(CNc2cccc(C(F)(F)F)c2)c2ccccc12 7.15%
COc1ccc(OC)c(C(c2c(C)[nH][nH]c2=O)c2c(C)[nH][nH]c2=O)c1 12.8%
O=c1c(Cl)c(N2CCN(c3ccc(F)cc3)CC2)cnn1C12CC3CC(CC(C3)C1)C2 -5.26%
N#Cc1nnn2c1nc(N)c1c(F)cccc12 2.66%
